The results in this text go back to PubChem BioAssay (NCATS).

In assay [1] the test system is Zika virus NS2B-NS3 protease (linked construct). Nature of the assay: Primary screen NINDS Rhodamine qHTS for Zika virus inhibitors (AID 1347160). Further: nearly all actives have a fitted effect of over 55% in size. Put shortly:
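Purified linked NS2B-NS3 protease (NS2B hydrophilic domain joined to NS3 protease by flexible linker), 25 nM in 10 mM Tris-HCl pH 8.0, 0.01% Tween 20. Compounds titrated, 15 min preincubation at room temperature; 1.5 microM Rhodamine110 substrate, FITC fluorescence change over 15 min.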

In assay [2] the target is Calcium and integrin-binding protein 1 (Homo sapiens) (UniProt Q99828). The experiment in a line: Primary qHTS for Identification of Calcium Integrin Binding Protein 1 (CIB1) Competitor (AID 1508620).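 Further: GST tagged CIB1 binding a fluorescein labelled alphaIIb integrin peptide tracer; top concentration of the series differs between compounds; on the % scale 0 is the no-effect control and ±100 the full control effect.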 Put shortly:
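Fluorescence polarization competition: GST-tagged CIB1 (1 uM final) preincubated with compound 15 min at room temperature, then FITC-labelled alphaIIb peptide (100 nM final) added. After 15 min at room temperature, polarization read at Ex 480/Em 540.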

The nature of assay [3]: Primary qHTS for inhibitors of nuclear receptor binding SET domain protein 2 (NSD2) in an isogenic RCH-ACV NSD2 p.E1099K mutant (9B) (AID 1645876; further: nearly all actives have a fitted effect of over 70% in size; further: potency means the concentration at half of the fitted maximal effect). (Quantitative high-throughput screening tests each substance at several concentrations.)
Assay [4] is described as follows: Primary qHTS for inhibitors of nuclear receptor binding SET domain protein 2 (NSD2) in an RCH-ACV wild type WT cells (2C) (AID 1645877). Further: potency means the concentration at half of the fitted maximal effect; nearly all actives have a fitted effect of over 70% in size.
The target of assay [5] is Glutathione peroxidase 1 (Homo sapiens) (UniProt P07203). The experiment in a line: Primary qHTS Assay for Inhibitors of Recombinant Selenoprotein Glutathione Peroxidase 1 (GPX1) (AID 1845191). Further: nearly all actives have a fitted effect of over 65% in size. The gist of the method: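 GR-coupled assay: compounds preincubated 30 min at room temperature with GPX1, then reaction started with CHP; final 10 nM GPX1, 1 mM GSH, 0.5 mM CHP, 0.5 mM NADPH, 100 nM GR, 0.01% BSA, pH 7.5 Tris buffer. NADPH fluorescence (340/450 nm) read at 0 and 15 min.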

Assay [6] has as its target Phospholipid hydroperoxide glutathione peroxidase GPX4 (Homo sapiens) (UniProt P36969). The experiment in a line: Primary qHTS Assay for Inhibitors of Recombinant Selenoprotein Glutathione Peroxidase 4 (GPX4) (AID 1845192). Further: on the % scale 0 is the no-effect control and ±100 the full control effect; nearly all actives have a fitted effect of over 65% in size. Particulars: outcome: dose series up to 50 µM unless noted. Put shortly:
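GR-coupled assay: recombinant GPX4 preincubated 30 min with compound at room temperature; final 200 nM GPX4, 1 mM GSH, 0.5 mM cumene hydroperoxide, 0.5 mM NADPH, 100 nM GR, 0.01% BSA, pH 7.5 Tris. NADPH fluorescence (340/450 nm) read at 0 and 15 min.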

Assay [7] has as its target Luciferin 4-monooxygenase (Photinus pyralis) (UniProt P08659). Nature of the assay: Primary firefly luciferase (FLuc) qHTS assay for identification of artifact compounds. (AID 1845220). Further: nearly all actives have a fitted effect of over 60% in size. Further: potency means the concentration at half of the fitted maximal effect. The gist of the method: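 Titrated compounds were incubated 15 min at RT, protected from light, with luciferin and ATP at 10 uM; reaction started with 10 nM FLuc, luminescence imaged at 5 min, and concentration-response fitted by Hill equation.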

Assay [8] has as its system Nanoluciferase (engineered Oplophorus gracilirostris luciferase). The experiment in a line: Primary Nanoluciferase (NLuc) qHTS assay for identification of artifact compounds. (AID 1845222).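 Further: NLuc secreted into diluted conditioned medium of S16 cells; 0% = DMSO and -100% = no enzyme.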 Put shortly: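 qHTS format, against NLuc in S16 cell-conditioned medium. Nano-Glo substrate 1:100 was added after 15 min at room temperature. Luminescence was taken after a further 5 min.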

Assay [9] can be described thus: Primary redox qHTS assay for identification of artifact compounds. (AID 1845223).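 Further: 0% = DMSO and 100% = reference compound.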 The gist of the method:
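Amplex Red (25 uM) and HRP (250 mU/mL) in HBSS, with compounds for 15 min, then 250 uM DTT for 30 min, room temperature, dark. Fluorescence 525/598 nm read; normalized to DMSO and 10 uM DA3003; Hill fit.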

Another assay deals with HaCat. The experiment in a line: Cytotoxic Profiling of Annotated Libraries Using Quantitative High-Throughput Screening (AID 1296008). Further: nearly all actives have a fitted effect of over 60% in size. Further: potency means the concentration at half of the fitted maximal effect. On max response: on the % scale 0 is the no-effect control and ±100 the full control effect. Particulars: Five cell lines viability, CellTiter-Glo ATP luminescence, 48-72 h; max response: stronger effect = lower value. The gist of the method: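 Cells exposed to compounds for 48 or 72 hr at 37 degrees Celsius. Viability read as ATP-coupled luminescence with CellTiter-Glo after 10 min at room temperature.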

Another assay relates to C33A. Nature of the assay: Primary qHTS to identify gynecologic anti-cancer compounds using libraries of approved drugs and bioactive compounds (AID 1345084). Further: nearly all actives have a fitted effect of over 55% in size. Further: potency means the concentration at half of the fitted maximal effect. The conditions noted are these: Gynecologic cancer cell panel viability, ATPlite luminescence, 48 h; series mostly up to 57.5 µM. The gist of the method: (§1)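 ATP-based viability (ATPlite), 1,000 cells/well, 16 h pre-incubation, 48 h compound at 37 C, 5% CO2, 15 min RT before read.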

A further assay has as its system CASKI. Described as above. The conditions noted are these: Gynecologic cancer cell panel viability, ATPlite luminescence, 48 h; series mostly up to 57.5 µM. Put shortly: as §1
For the next assay, the system named is Es-2. Described as above. The conditions noted are these: Gynecologic cancer cell panel viability, ATPlite luminescence, 48 h; series mostly up to 57.5 µM. Put shortly:
as §1
Background: In ATP-based viability assays light output follows the ATP content of the culture.

Another assay relates to HeLa. Described as above. The conditions noted are these: Gynecologic cancer cell panel viability, ATPlite luminescence, 48 h; series mostly up to 57.5 µM. Put shortly:
as §1

The subject of the next assay is Hek293T. Described as above. The conditions noted are these: Gynecologic cancer cell panel viability, ATPlite luminescence, 48 h, control line for the selectivity index; series mostly up to 57.5 µM. Put shortly:
as §1

The next assay concerns JEG-3. Described as above. The conditions noted are these: Gynecologic cancer cell panel viability, ATPlite luminescence, 48 h; series mostly up to 57.5 µM. The gist of the method:
as §1

Another assay relates to OV90. Described as above. Particulars: Gynecologic cancer cell panel viability, ATPlite luminescence, 48 h; series mostly up to 57.5 µM. The gist of the method: as §1
Another assay concerns Tov-21-G. The description is as above. The conditions noted are these: Gynecologic cancer cell panel viability, ATPlite luminescence, 48 h; series mostly up to 57.5 µM. Put shortly:
as §1

For the next assay, the system named is Tov112D. The description is as above. The conditions noted are these: Gynecologic cancer cell panel viability, ATPlite luminescence, 48 h; series mostly up to 57.5 µM. The gist of the method: as §1
Assay [10] is described as follows: qHTS drug screen for cell cycle checkpoint inhibitors in PARPi-resistant BRCA-mutant ovarian cancer cell lines. (AID 1963452; calls by dose curve). Particulars: PEO1/OlaR viability, CellTiter-Glo luminescence, 96 h, stronger effect = lower value. Put shortly: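 PEO1, PEO4 and PEO1/OlaR ovarian cancer cells, 600 per well, exposed 96 h at 37C to a dilution series. Viability read by CellTiter-Glo luminescence, normalized to DMSO and empty wells; activity summarized as Z-AUC.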

Results filed as inconclusive are left out. More than one record can exist for a structure, and the calls need not agree. The source made the active and inactive calls. Unless noted, the call rests on the fitted dose curve; in most records, active means well fitted curve in the direction sought with a large enough effect; inconclusive means small, poorly fitted or top-dose-only effect, or another doubt; inactive means no such curve, though single readings can be large; an effect the other way counts as inactive or inconclusive.

Sequence of Phospholipid hydroperoxide glutathione peroxidase GPX4 (Homo sapiens) (P36969 whole entry, looked up): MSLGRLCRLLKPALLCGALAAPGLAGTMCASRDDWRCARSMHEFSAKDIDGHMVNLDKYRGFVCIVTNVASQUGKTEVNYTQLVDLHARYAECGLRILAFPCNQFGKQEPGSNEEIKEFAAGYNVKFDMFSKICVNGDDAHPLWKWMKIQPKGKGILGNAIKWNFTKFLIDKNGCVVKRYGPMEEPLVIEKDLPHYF
Sequence of Calcium and integrin-binding protein 1 (Homo sapiens) (Q99828 whole entry, looked up): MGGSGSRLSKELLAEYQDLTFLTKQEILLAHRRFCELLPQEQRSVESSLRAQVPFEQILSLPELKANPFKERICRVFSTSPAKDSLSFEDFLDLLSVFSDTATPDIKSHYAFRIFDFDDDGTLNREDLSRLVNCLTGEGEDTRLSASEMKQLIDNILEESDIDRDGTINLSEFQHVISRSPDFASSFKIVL
Sequence of Glutathione peroxidase 1 (Homo sapiens) (P07203 whole entry, looked up): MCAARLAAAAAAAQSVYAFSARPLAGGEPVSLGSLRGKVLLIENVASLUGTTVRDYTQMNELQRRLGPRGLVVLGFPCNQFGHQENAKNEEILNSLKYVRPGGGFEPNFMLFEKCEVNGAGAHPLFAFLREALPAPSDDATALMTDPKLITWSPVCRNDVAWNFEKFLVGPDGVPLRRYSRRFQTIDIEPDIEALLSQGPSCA

Regarding `CC(C)(C)c1ccc(-c2nc3ccccc3[nH]2)cc1`, the Potency result in [1], in [5], in assay [6], in assay [8] and in [9] was “inactive” in each case. Also, in [2], the outcome was inactive. Besides, the Potency in assay [3] is 8.93 µM (active); in assay [4] it was 6.32 µM (active); in [7], 0.0294 µM (active); in the assay with C33A, 1.26 µM (active); in the assay with CASKI, 1.12 µM (active); in the assay on Es-2, 1.58 µM (active). Moreover, the Potency with HeLa was 2.24 µM (active); in the assay with Hek293T, 2.24 µM (active); in the assay on JEG-3, 1.78 µM (active); in the assay on OV90, 1.41 µM (active); in the assay on Tov-21-G it was 1.41 µM (active); with Tov112D, 3.98 µM (active). The max response in the assay with HaCat is -8.47% (inactive).
As to `CCC(C)n1cc(C)c2c(C(=O)NCc3c(C)cc(C)[nH]c3=O)cc(-c3ccc(N4CCNCC4)nc3)cc21` (configuration not stated), the Potency entry (in assay [1]; in [7]; in assay [8]; in assay [9]; in the assay with C33A; in the assay on CASKI) was “inactive” in each case. Also, the Potency result in the assay with Es-2, with HeLa, in the assay on Hek293T, in the assay on JEG-3, in the assay with OV90 and in the assay on Tov-21-G was “inactive” each time. The Potency entry in the assay with Tov112D is “inactive”. In addition, the result (in assay [2]; in the assay with HaCat) was inactive. Besides, the Potency is 20.5 µM (active) in [3] and 14.5 µM (active) in assay [4].
On to `Nc1ncnc2c1ncn2[C@@H]1O[C@H](CO)C[C@H]1O`, for which the Potency entry (in assay [1]; in assay [5]; in [6]; in assay [7]; in assay [9]; with C33A) was “inactive” throughout. Also, the Potency result in the assay with CASKI, with JEG-3, with OV90 and with Tov112D was “inactive” each time. In assay [2], the outcome was inactive. The Potency in [3] is 10.3 µM (active) and inactive; in assay [4], 5.78 µM (active). Also, the Z-AUC in [10] was 1.48 (inactive); in assay [10] (measured here: PEO1 parental Z-AUC), 0.932; in assay [10] (measured here: PEO4 Z-AUC) it was 0.673. The max response in the assay with HaCat was -125% (inactive).
For `COc1ccc(C(=O)N(CCC(C)C)Cc2nc(C)c(C)n2Cc2ccccc2C)c(OC)c1`, the Potency entry in [1], in assay [5], in [6], in assay [7], in assay [8] and in assay [9] was “inactive” throughout. Besides, the Potency entry with C33A, with CASKI, with Es-2, in the assay on HeLa, in the assay on Hek293T and with JEG-3 was “inactive” each time. In addition, the Potency entry in the assay with OV90, in the assay with Tov-21-G and in the assay with Tov112D was “inactive” in each case. The outcome in [2] was inactive. For the same compound, the Potency in assay [3] and in assay [4] was 11.5 µM (active) in each case.
Take `OCC(Cc1ccccc1)Nc1nc(Oc2ccc3c(c2)CCC3)nc2c1ncn2Cc1ccc(-c2ccccc2)cc1` (configuration not stated): the Potency entry (in [1]; in assay [6]; in assay [7]; in assay [9]; in the assay on C33A; with CASKI) was “inactive” in each case. Further, the Potency result with HeLa, with Hek293T, in the assay on OV90, in the assay on Tov-21-G and with Tov112D was “inactive” in each case. For the same compound, the result in assay [2] was inactive. Also, the values for the Potency (in [3]; in the assay with HaCat) were 16.3 µM (active) and 18.4 µM (active), respectively.
With `COc1cc(O)c(C(=O)CCc2ccc(O)cc2)c(O[C@@H]2O[C@H](CO)[C@@H](O)[C@H](O)[C@H]2O)c1`, the outcome (in assay [2]; in the assay with HaCat) was inactive. For the same compound, the Potency entry (in assay [5]; in assay [7]; in assay [9]; in the assay on C33A; in the assay with CASKI; with HeLa) was “inactive” each time. In addition, the Potency result in the assay with JEG-3, in the assay on OV90, with Tov-21-G and in the assay with Tov112D was “inactive” throughout.
